Hits are enriched below; roughly 3% of the tested compounds scored in any of these assays.
PAFAH1B2 FP inh – PAFAH1B2 enzyme inhibitors, primary screen, biochemical, fluorescence polarization, human | Platelet-activating factor acetylhydrolase IB subunit alpha2 (Homo sapiens), P68402 | recombinant PAFAH1B2, FP-rhodamine activity probe | inhibition, % at 3.39 µM | actives 1.2% (n = 340,000) | AID 492953, 2010;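 active = inhibition above the mean of all tested compounds plus 3 SD, cut at about 24% in these data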
Target sequence (P68402 whole entry, looked up): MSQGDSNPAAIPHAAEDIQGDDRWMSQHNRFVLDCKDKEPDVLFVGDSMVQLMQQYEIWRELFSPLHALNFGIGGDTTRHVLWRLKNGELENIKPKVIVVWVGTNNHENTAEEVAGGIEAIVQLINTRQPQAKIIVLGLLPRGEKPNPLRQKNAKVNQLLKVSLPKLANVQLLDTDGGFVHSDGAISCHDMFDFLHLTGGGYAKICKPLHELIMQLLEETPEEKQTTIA
pPAFAH FP inh – pPAFAH enzyme inhibitors, primary screen, biochemical, fluorescence polarization, human; recombinant pPAFAH, FP-rhodamine probe fluorescence polarization; inhibition, % at 3.39 µM; actives 1.5% (n = 330,000);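 active = inhibition above the mean inhibition across the screen plus 3 SD, cut at about 25% in these data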;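 note: inhibitors block binding of the rhodamine activity-based probe so polarization drops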
DAGLB inh – DAGLB lipase inhibitors, primary screen, biochemical, fluorescence, HTS | AID 504411, 2011 | HEK293T DAGLB membrane lysate, EnzChek fluorogenic substrate | actives 0.059% (n = 340,000) | Diacylglycerol lipase-beta (Homo sapiens), Q8NCG7 | inhibition, % at 5.17 µM; in the data active = inhibition above about 34%
PAFAH2 inh – PAFAH2 enzyme inhibitors, primary screen, biochemical, fluorescence polarization, human. Platelet-activating factor acetylhydrolase 2, cytoplasmic (Homo sapiens), Q99487. recombinant PAFAH2, FP-rhodamine activity probe. inhibition, % at 3.39 µM. actives 0.99% (n = 340,000);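 active = inhibition above the mean over all tested compounds plus 3 SD, cut at about 30% in these data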;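 note: inhibitors block probe labeling of enzyme so polarization drops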
ATG4B inhibitor – ATG4B protease inhibitors, primary screen, biochemical, fluorescence, uHTS | actives 0.51% (n = 340,000) | ATG4B cleavage of LC3-PLA2, NBD-HPC fluorescence, 1 h | Cysteine protease ATG4B (Homo sapiens), Q9Y4P1 | inhibition, % at 8.33 µM | AID 504462, 2011; in the data active = inhibition above about 40%
Target sequence (Q9Y4P1 whole entry, looked up): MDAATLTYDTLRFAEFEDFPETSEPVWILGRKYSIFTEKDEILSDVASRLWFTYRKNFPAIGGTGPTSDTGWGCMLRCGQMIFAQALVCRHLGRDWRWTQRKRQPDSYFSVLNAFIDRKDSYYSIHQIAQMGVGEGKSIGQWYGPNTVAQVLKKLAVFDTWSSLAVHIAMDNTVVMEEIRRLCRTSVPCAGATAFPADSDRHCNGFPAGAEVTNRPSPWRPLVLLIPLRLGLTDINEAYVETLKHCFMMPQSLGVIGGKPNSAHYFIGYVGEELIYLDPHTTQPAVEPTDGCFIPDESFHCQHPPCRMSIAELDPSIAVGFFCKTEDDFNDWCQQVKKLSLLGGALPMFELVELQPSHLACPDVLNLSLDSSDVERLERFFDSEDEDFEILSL
PAFAH1B3 FP inh – PAFAH1B3 enzyme inhibitors, primary screen, biochemical, fluorescence polarization, human; actives 0.28% (n = 340,000); AID 492972, 2010; inhibition, % at 3.39 µM; Platelet-activating factor acetylhydrolase IB subunit alpha1 (Homo sapiens), Q15102; recombinant PAFAH1B3, FP-rhodamine probe;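 active = inhibition above the screen-wide average of all tested compounds plus 3 SD, cut at about 25% in these data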
DAGLB confirm – DAGLB lipase inhibitors, retest, confirmation, biochemical, fluorescence, HEK293T membranes | inhibition, % at 5.17 µM | AID 504445, 2011 | HEK293T DAGLB membrane lysate, EnzChek fluorogenic substrate | shares compounds with DAGLB inh | actives 73% (n = 190);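 active = mean inhibition over triplicate wells above a set limit taken from the primary lipase screen, cut at about 34% in these data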
ATG4B conf – ATG4B protease inhibitors, retest, confirmation, biochemical, fluorescence, single concentration; inhibition, % at 8.33 µM; shares compounds with ATG4B inhibitor; actives 92% (n = 320); AID 504757, 2011; ATG4B protease fluorescent substrate cleavage assay; in the data active = inhibition above about 39%
PLA2 counter – PLA2 enzyme inhibition, counter-screen for ATG4B inhibitor project, biochemical, single concentration, uHTS hits | shares compounds with ATG4B inhibitor | purified PLA2, NBD-C6-HPC fluorescence, 45 min | inhibition, % at 8.33 µM | actives 66% (n = 1,600); in the data active = inhibition above about 50%
Of the large screens only hits and unclear results are named; the others gave an inactive call (follow-up assays come after a bar, where shown).

O=C(Nc1cccc(C(F)(F)F)c1)c1cccc(NS(=O)(=O)c2ccc(O)c(C(=O)O)c2)c1	DAGLB inh 41 | DAGLB confirm inactive
CC1(C)OCC(N)(CO)CO1	none (no result: PAFAH1B2 FP inh, pPAFAH FP inh, PAFAH2 inh, ATG4B inhibitor, PAFAH1B3 FP inh)
Cn1c(=O)c2c(ncn2CC(=O)N/N=C/c2c[nH]c3ccccc23)n(C)c1=O	none (no result: PAFAH1B2 FP inh, DAGLB inh, PAFAH2 inh, ATG4B inhibitor, PAFAH1B3 FP inh)
OC[C@@H]1CC[C@@H](Cc2ccc(-c3ccccc3)cc2)O1	none
O=C(O)c1ccc(NC2=C/C(=N/S(=O)(=O)c3cccs3)c3ccccc3C2=O)cc1	none (no result: PAFAH1B2 FP inh, pPAFAH FP inh, PAFAH2 inh, ATG4B inhibitor, PAFAH1B3 FP inh)
COc1cccc(Cn2cc(-c3cccc(C(F)(F)F)c3)nn2)c1	ATG4B inhibitor 50 | PLA2 counter 68
Oc1c(Br)cc(Br)cc1/C=N/NC(=S)N[C@H]1CC2C=CC1C2 (stereo partly drawn)	pPAFAH FP inh 46, DAGLB inh 35, PAFAH2 inh 57 | DAGLB confirm inactive
Oc1ccc(/C=N/N=C/c2ccc(O)cc2)cc1	none
CCOCC(=O)OCC(=O)Nc1cc(OC)c([N+](=O)[O-])cc1C	none
CCN(CC)c1ccc(C(=C2C=CC(=[N+](CC)CC)C=C2)c2ccc(N(CC)CC)cc2)cc1	DAGLB inh 53, ATG4B inhibitor 58 (no result: pPAFAH FP inh) | DAGLB confirm 105 | PLA2 counter 52
COc1ccc(OCCOC(=O)c2cc(S(=O)(=O)N3CCOCC3)c(Cl)cc2Cl)cc1	none
Cc1ccc(S(=O)(=O)Oc2ccc(/C=N/N=C3/NC(=O)C(CC(=O)O)S3)cc2)cc1 (stereo not drawn)	none (no result: PAFAH1B2 FP inh, pPAFAH FP inh, DAGLB inh, PAFAH2 inh, PAFAH1B3 FP inh)
Cc1nn(Cc2c(F)c(F)c(F)c(F)c2F)c(C)c1NC(=O)c1ccc(COc2cc(Cl)ccc2Cl)cc1	ATG4B inhibitor 61.6 | ATG4B conf 44.0 | PLA2 counter inactive
O=[N+]([O-])c1ccc(/C=N/Nc2ccc3ccccc3c2)o1	DAGLB inh 48 | DAGLB confirm 63
Nc1ccc2ccccc2c1N=Nc1ccccc1	DAGLB inh 36 (no result: pPAFAH FP inh) | DAGLB confirm 43
Cc1ccc(C)c(NC2=C(Cl)C(=O)OC2OC(=O)c2ccco2)c1 (stereo not drawn)	DAGLB inh 40 | DAGLB confirm inactive
Fc1ccc(CNC(=S)Nc2ccc(Cl)cc2)cc1	ATG4B inhibitor 43.5 | PLA2 counter 52.2
CC(C)(C)C(=O)OCCNc1nc(-c2ccccc2)nc2ccccc12	ATG4B inhibitor 54 | PLA2 counter 63
COc1ccc2oc(C(=O)N3CCCc4ccccc43)c(C)c2c1	none
COc1ccc(CCNC(=O)COC(=O)/C=C/c2cccc(F)c2)cc1	none
Nc1ncnc2c1nc(SCCO)n2Cc1ccccc1	none
CC(C)c1[nH]nc2c1C(c1ccc(OC(=O)c3ccco3)cc1)C(C#N)=C(N)O2 (stereo not drawn)	ATG4B inhibitor 82.9 | PLA2 counter 83.7
O=C(CSc1ccc([N+](=O)[O-])cc1)c1ccccc1	none (no result: pPAFAH FP inh)
Cc1ccc(NC2=C(Cl)C(=O)OC2OC(=O)c2ccco2)cc1C (stereo not drawn)	DAGLB inh 39 | DAGLB confirm 36
c1ccc(N=NC2=NN(c3ccccc3)CS2)cc1	DAGLB inh 41 (no result: PAFAH1B2 FP inh, pPAFAH FP inh, PAFAH2 inh, ATG4B inhibitor, PAFAH1B3 FP inh) | DAGLB confirm 55
COc1cc([N+](=O)[O-])cc(/C=C2/SC(=S)N(Cc3ccccc3)C2=O)c1O	DAGLB inh 40, ATG4B inhibitor 49 | DAGLB confirm 48 | PLA2 counter 75
COc1cccc(CNC(=O)Cn2ncc3c(=O)oc4ccccc4c32)c1	none
Nc1ccc(N=Nc2ccccc2)c2cccnc12	pPAFAH FP inh 28, DAGLB inh 37 | DAGLB confirm 42
Cc1ccc(NC2=C/C(=N\S(=O)(=O)c3cccs3)c3ccccc3C2=O)c(C)c1	PAFAH1B2 FP inh 30, pPAFAH FP inh 29, DAGLB inh 50, PAFAH2 inh 34, ATG4B inhibitor 56, PAFAH1B3 FP inh 65 | DAGLB confirm 53 | PLA2 counter 61
Cc1ccc(Nc2nnc(SCc3nc4ccccc4c(=O)[nH]3)s2)cc1	DAGLB inh 60 | DAGLB confirm 50
CCOc1ccc(NC(=S)NCC(c2cccnc2)N2CCOCC2)cc1 (stereo not drawn)	none
Oc1ccc(N=Nc2nc(-c3ccccc3)c(-c3ccccc3)[nH]2)cc1	DAGLB inh 38, ATG4B inhibitor 48 | DAGLB confirm inactive | ATG4B conf 67 | PLA2 counter inactive
CCOC(=O)[C@@H]1CSCCS(=O)(=O)N1Cc1ccccc1Br	none (no result: pPAFAH FP inh)
O=C(COC(=O)c1ccccc1O)Nc1cc(S(=O)(=O)N2CCCCCC2)ccc1Cl	none
CC(Oc1ccc(Cl)cc1Cl)C(=O)NNC(=O)C(=O)N1CCCC1 (stereo not drawn)	none
O=S(=O)(O)c1cccc(N=Nc2c(O)ccc3ccccc23)c1	DAGLB inh 37 | DAGLB confirm 37
COc1ccc(Cl)cc1C(=O)NNC(=O)CNC(=O)c1ccc(C)s1	none
Cc1ccc(C)c(NC(=O)/C(C#N)=C/c2cn(CC(=O)NCc3ccco3)c3ccccc23)c1	DAGLB inh 46 | DAGLB confirm 48
Cc1ccc(NC2=C(Cl)C(=O)OC2OC(=O)c2ccco2)c(C)c1 (stereo not drawn)	DAGLB inh 36 | DAGLB confirm inactive
O=C(NN1C(=O)/C(=C/c2ccc(O)c([N+](=O)[O-])c2)SC1=S)c1ccccc1Cl	DAGLB inh 45 | DAGLB confirm 42

Bioassay records as filed in PubChem BioAssay.
